Source: PubChem BioAssay (EPA / NIEHS)
Where “and” joins values, the source holds several entries; their conditions need not be identical. Equal entries are not always repeated. Where a structure was tested more than once in an assay, its records may differ in their call. Calls of active or inactive are those of the source. Rule for the calls: active = hit-call score of the fitted dose curve at least 0.9, where 1 is the maximum; inactive = score below 0.9.

How the values were obtained:
[1] = read-out: Collagen I, COL1A1 (gene 1277); assay: BSK_MyoF_CollagenI: BioMAP Diversity Plus: MyoF Assay for Collagen I Biomarker Activity (AID 2284238); conditions: primary human lung fibroblasts
In short: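 Collagen I levels measured by ELISA on human lung fibroblast cultures 24 h post-dosing, with curve fitting in the positive direction relative to DMSO; SRB staining of parallel wells marked cytotoxicity.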

[2] = read-out: Collagen III, COL3A1 (gene 1281); assay: BSK_MyoF_CollagenIII: BioMAP Diversity Plus: MyoF Assay for Collagen III Biomarker Activity (AID 2284239); conditions: primary human lung fibroblasts
In short: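 Collagen III biomarker quantified by ELISA in human lung fibroblast cultures 24 h after dosing. Activity fitted in the positive direction against DMSO as baseline.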

[3] = read-out: Interleukin 17F (IL17F), IL17F (gene 112744); assay: BSK_BT_xIL17F: BioMAP Diversity Plus: BT Assay for Interleukin 17F (IL17F) Biomarker Activity (AID 2284243); conditions: primary human B cells with PBMC
In short: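 Human B cells co-cultured with PBMC; secreted IL-17F quantified by LumineX xMAP 24 hours after chemical dosing. Activity fitted in the positive direction against DMSO negative control as baseline.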

[4] = read-out: Actin alpha 1 (ACTA1), ACTA1 (gene 58); assay: BSK_MyoF_ACTA1: BioMAP Diversity Plus: MyoF Assay for Actin alpha 1 (ACTA1) Biomarker Activity (AID 2284244); conditions: primary human lung fibroblasts
In short: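 Human lung fibroblasts (MyoF system) dosed with test chemical for 24 h; α-SMA measured by ELISA. Gain of signal fitted relative to DMSO negative control as baseline.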

[5] = read-out: Interleukin 2 (IL2), IL2 (gene 3558); assay: BSK_BT_xIL2: BioMAP Diversity Plus: BT Assay for Interleukin 2 (IL2) Biomarker Activity (AID 2284245); conditions: primary human B cells with PBMC
In short: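 Human B cells co-cultured with PBMC, exposed to test chemical for 24 h. Secreted IL-2 quantified by Luminex xMAP bead immunoassay; activity fitted in the positive direction relative to DMSO vehicle baseline.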

[6] = read-out: Basic fibroblast growth factor (bFGF), FGF2 (gene 2247); assay: BSK_MyoF_bFGF: BioMAP Diversity Plus: MyoF Assay for Basic fibroblast growth factor (bFGF) Biomarker Activity (AID 2284246); conditions: primary human lung fibroblasts
In short: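 Human lung fibroblasts were dosed with chemicals and bFGF was quantified by ELISA 24 h later. Activity was fitted in the gain-of-signal direction relative to DMSO as negative control and baseline. Parallel SRB total-protein staining tracked overt cytotoxicity.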

[7] = read-out: Collagen IV, COL4A1 (gene 1282); assay: BSK_MyoF_CollagenIV: BioMAP Diversity Plus: MyoF Assay for Collagen IV Biomarker Activity (AID 2284247); conditions: primary human lung fibroblasts
In short: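 Primary human lung fibroblasts were exposed to test chemicals and sampled 24 h after dosing. Collagen IV levels were measured by ELISA and fitted in the positive direction against DMSO as negative control and baseline.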

[8] = read-out: Monokine induced gamma interferon (MIG), CXCL9 (gene 4283); assay: BSK_KF3CT_MIG: BioMAP Diversity Plus: KF3CT Assay for Monokine induced gamma interferon (MIG) Biomarker Activity (AID 2284248); conditions: primary human keratinocytes with fibroblasts
In short: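 Parallel cultures were stained with SRB (560 nm) to check cytotoxicity. MIG was quantified by ELISA in a primary human skin keratinocyte/fibroblast co-culture 24 h post-dosing, with gain of signal fitted relative to DMSO.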

[9] = read-out: Collagen I, COL1A1 (gene 1277); assay: BSK_hDFCGF_CollagenI: BioMAP Diversity Plus: hDFCGF Assay for Collagen I Biomarker Activity (AID 2284250); conditions: primary human foreskin fibroblasts
In short: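 Primary human foreskin fibroblasts (hDFCGF system) exposed to chemical for 24 h; Collagen I measured by ELISA. Activity fitted in the positive direction relative to DMSO baseline, with SRB total-protein staining in parallel cultures for overt cytotoxicity.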

[10] = read-out: Interferon-inducible T-cell alpha chemoattractant (ITAC), CXCL11 (gene 6373); assay: BSK_hDFCGF_ITAC: BioMAP Diversity Plus: hDFCGF Assay for Interferon-inducible T-cell alpha chemoattractant (ITAC) Biomarker Activity (AID 2284251); conditions: primary human foreskin fibroblasts
In short: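 Fibroblasts (human foreskin, primary) are treated with chemical, cultured 24 h, then assayed for I-TAC by ELISA. Overt toxicity is checked in parallel cultures by sulforhodamine B staining of total protein at the same time point.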

[11] = read-out: Monocyte Chemoattractant Protein-1 (MCP1), CCL2 (gene 6347); assay: BSK_IMphg_MCP1: BioMAP Diversity Plus: IMphg Assay for Monocyte Chemoattractant Protein-1 (MCP1) Biomarker Activity (AID 2284253); conditions: primary human endothelial cells with macrophages
In short: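 Human venular endothelial cells co-cultured with macrophages; MCP-1 measured by ELISA 24 hours post-dose and fitted against DMSO. Cytotoxicity monitored by SRB total-protein staining in parallel cultures.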

[12] = read-out: Interleukin-8 (IL8), CXCL8 (gene 3576); assay: BSK_KF3CT_IL8: BioMAP Diversity Plus: KF3CT Assay for Interleukin-8 (IL8) Biomarker Activity (AID 2284254); conditions: primary human keratinocytes with fibroblasts
In short: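 IL-8 by ELISA in primary human skin co-culture (keratinocytes plus fibroblasts) 24 h post-dose, DMSO as baseline. Cytotoxicity assessed in parallel by sulforhodamine B total-protein staining.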

[13] = read-out: Macrophage Inflammatory Protein-1 Alpha (MIP1a), CCL3 (gene 6348); assay: BSK_IMphg_MIP1a: BioMAP Diversity Plus: IMphg Assay for Macrophage Inflammatory Protein-1 Alpha (MIP1a) Biomarker Activity (AID 2284255); conditions: primary human endothelial cells with macrophages
In short: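 Co-culture of human venular endothelial cells and macrophages exposed to compounds for 24 h; MIP-1a measured by ELISA relative to DMSO. Cytotoxicity assessed in parallel cultures by sulforhodamine B total-protein staining at 560 nm.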

[14] = read-out: Plasminogen activator inhibitor-1 (PAI1), SERPINE1 (gene 5054); assay: BSK_MyoF_PAI1: BioMAP Diversity Plus: MyoF Assay for Plasminogen activator inhibitor-1 (PAI1) Biomarker Activity (AID 2284256); conditions: primary human lung fibroblasts
In short: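 Human lung fibroblasts (MyoF system) were exposed to test chemicals for 24 h, then PAI-1 was quantified by ELISA. Activity was fitted in the positive (signal-gain) direction relative to DMSO vehicle as baseline.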

Measured: AC50

O=C(O)CCC(F)(F)C(F)(F)C(F)(F)C(F)(F)C(F)(F)F
active: [10] 2.04 µM | [13] 835 nM
inactive: [1] | [2] | [3] | [4] | [5] | [6] | [7] | [8] | [9] | [10] | [11] | [12] | [13] | [14]

O=C(O)CCC(F)(F)C(F)(F)C(F)(F)C(F)(F)C(F)(F)C(F)(F)F
inactive: [1] | [2] | [3] | [4] | [5] | [6] | [7] | [8] | [9] | [10] | [11] | [12] | [13] | [14]
active: [13] 7.18 µM and 19.2 µM

O=C(O)C(F)(F)OC(F)(F)C(F)(F)OC(F)(F)C(F)(F)OC(F)(F)C(F)(F)C(F)(F)C(F)(F)F
inactive: [4] | [5] | [7] | [12]
active: [1] 9.61 µM and 5.9 µM | [2] 6.08 µM and 4.89 µM | [3] 49.6 µM and 47 µM | [4] 4.11 µM | [5] 44.9 µM | [6] 16.8 µM and 14 µM | [8] 29.6 µM and 27.5 µM | [9] 30 µM | [10] 11.1 µM and 11.3 µM | [11] 38.2 µM and 24 µM | [13] 36.5 µM and 38.3 µM | [14] 14.6 µM and 13.3 µM

Cc1cccc2c1ccc1ccccc12
inactive: [1] | [2] | [4] | [5] | [6] | [7] | [14]
active: [3] 20 µM

Cc1ccc(N=Nc2c(O)ccc3ccccc23)c(C)c1
inactive: [1] | [2] | [3] | [4] | [5] | [6] | [7] | [14]

CCOC(=O)CN[C@@H](C(=O)N1CC[C@H]1C(=O)NCc1ccc(/C(N)=N/O)cc1)C1CCCCC1
inactive: [1] | [2] | [3] | [4] | [5] | [6] | [7] | [14]

C=COC(=O)C(C)(C)CCCCCC
active: [1] 34.2 µM | [2] 31.9 µM | [4] 34.3 µM | [6] 34.8 µM | [7] 29.7 µM | [14] 34 µM
inactive: [3] | [5]

OCCN1CN(CCO)CN(CCO)C1
active: [3] 20 µM | [5] 31.3 µM
inactive: [1] | [2] | [4] | [6] | [7] | [14]

NC(=NCCCCCCN=C(N)/N=C(\N)Nc1ccc(Cl)cc1)/N=C(\N)Nc1ccc(Cl)cc1
active: [1] 1.21 µM | [2] 2.24 µM | [3] 5.34 µM | [4] 4.86 µM | [5] 8.05 µM | [6] 9.23 µM | [7] 8.69 µM | [14] 4.43 µM

CCCCC(CC)C(=O)OCCOCCOCCOCCOC(=O)C(CC)CCCC (configuration not stated)
inactive: [1] | [2] | [3] | [4] | [6] | [7] | [14]
active: [5] 0.016 µM

Oc1c(Cl)cc(Cl)cc1Sc1cc(Cl)cc(Cl)c1O
active: [8] 2.92 µM and 2.86 µM | [9] 1.32 µM and 960 nM | [10] 1.25 µM and 1.44 µM
inactive: [12]
